# Reference: the supplement of paper PMC6555819
# Assays:
# Experiment in all cases: PBM binding z-score (relative to random genomic background probes); higher = stronger binding; sequences stand for … in GC…GCGATTGACAGCGTAGAATGAAGG
# [1] = system: FXR:RXRa (NR concentration 270 nM, RXRa partner concentration 90 nM)
# Method in brief: (§1)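 For binding z-scores, the reference was random background probes on custom Agilent 4×180K protein-binding microarrays. These arrays were incubated 1 h with ligand-free nuclear receptor dimers in PBS pH 7.4, 2% milk, 0.02% Triton X-100, 1 mM DTT, 0.2 mg/mL BSA and 0.4 mg/ml salmon testes DNA. Fluorescence was scanned after antibody detection of each partner (one per run) and regression-normalized.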
# [2] = system: LXRa:RXRa (NR concentration 270 nM, RXRa partner concentration 90 nM)
# Method in brief: as §1
# [3] = system: LXRa homodimer (NR concentration 270 nM)
# Method in brief: as §1
# [4] = system: LXRb:RXRa (NR concentration 270 nM, RXRa partner concentration 90 nM)
# Method in brief: as §1
# [5] = system: LXRb homodimer (NR concentration 270 nM)
# Method in brief: as §1
# [6] = system: PPARa:RXRa (NR concentration 270 nM, RXRa partner concentration 90 nM)
# Method in brief: as §1
# [7] = system: PPARg:RXRa (NR concentration 180 nM, RXRa partner concentration 90 nM)
# Method in brief: as §1
# [8] = system: PPARg:RXRa 270nM:90nM, anti-RXR (NR concentration 270 nM, RXRa partner concentration 90 nM)
# Method in brief: as §1
# [9] = system: PPARg:RXRa 30nM:10nM, anti-RXR (NR concentration 30 nM, RXRa partner concentration 10 nM)
# Method in brief: as §1
# [10] = system: PPARg:RXRa 90nM:30nM, anti-RXR (NR concentration 90 nM, RXRa partner concentration 30 nM)
# Method in brief: as §1
Sequence,PBM binding z-score [1],PBM binding z-score [2],PBM binding z-score [3],PBM binding z-score [4],PBM binding z-score [5],PBM binding z-score [6],PBM binding z-score [7],PBM binding z-score [8],PBM binding z-score [9],PBM binding z-score [10]
AGTCAAAGTTCACTAGATAACGTAAGATTCAGCT,4.55,4.91,2.72,2.91,1.04,3.97,5.54,5.7,2.23,4.53
GCTGCTAGGTCAACTGATGTTCAGCTAAAGCTCG,4.01,2.78,0.062,1.95,0.048,3.71,2.89,3.07,0.613,1.86
TGAATAAGGTTAAAGATCAGGGAACGTGGCGTCG,2.83,2.57,0.114,1.71,0.337,3.91,4.41,5.68,4.08,5.9
CCTAGCAGGCCTATCTGGGTCACTCAAGGCTTGA,0.317,0.546,-0.58,0.838,-1.2,3.07,1.7,2.01,-0.0826,1.15
GCAATTAGTTGAAAGGGCAACCGAATGATTCTCG,0.0908,0.491,0.0352,0.496,-0.314,2.69,3.22,5.14,3.49,5.31
CAAACTAGGTCACGAAATGTCAAAGTCGAATGAC,4.45,5.4,1.06,3.49,0.702,5.42,9.32,7.56,6.2,7.61
TGTCAAAGTTCAAAGGTATCGTAAGTATCCACAC,6.52,6.21,4.75,3.88,1.73,5.28,7.79,7.23,4.93,6.44
GTACCAAGGTGAATAGGACGTTGATGAGTAGGCG,0.0663,-0.214,0.103,-0.344,-0.664,0.537,1.07,0.126,0.338,0.55
GTACCTAGGTGAATAGGTCGTTGATGAGTAGGCG,0.327,0.577,-0.19,0.185,-0.886,1.93,1.83,2.16,0.782,1.89
CCGACTGGGGCAAAGGGTACCATACTCAGTACGA,-0.124,-0.144,-0.41,0.194,-1.06,3.81,8.34,7.63,6.97,8.88
GCTCGGAGGACAAGGTCTGAGCTTTGTCCGTAGA,-0.67,-0.493,-0.867,-0.602,-1.01,-0.36,-1.05,-0.462,-1.11,-1
CCTACTGGGCCAAGGTCATTGATCAGTCAAAGCA,2.95,3.12,1.06,2.74,-0.497,4.1,4.15,4.44,1.5,3.81
CGAACTAGGTCATCCAGGACAGTGAATACATTGA,4.28,2.79,0.603,2.04,0.134,4.91,7.69,6.5,4.15,6.05
GCTTGTAGATCAAGGTTAATAAAGACTAAGCTAA,-0.0696,2.14,-0.45,0.661,-0.608,1,1.29,2.36,0.581,1.78
CAAACTAGGTCACGAAAGGTCATAGTCGAATGAC,7.43,7.78,7.34,6.95,2.21,6.37,10.5,8.43,7.64,8.8
TCGAGTAGGTTACCAATGGGGGATTCAGCTTTCT,0.454,1,-0.159,2.46,5.29,1.74,0.645,2.31,1.35,2.08
CCAGACAGGTGAAAGGTAACCCAGTCTGGTACGC,0.66,0.713,-0.512,0.445,-0.0532,3.4,5.86,5.65,3.97,5.97
CCTATTGGGCCAAAAAGGTCATTGATGCCGATAA,3.69,4.37,2.45,4.04,0.266,4.6,2.25,3.39,0.941,2.81
CAAACTAGGTCACGAAAGGTCAAAGACGAATGAC,7.6,8.07,7.51,7.29,2.75,6.72,10.4,8.57,8.01,8.93
TATACAGGGTCAAAGGCCAGTGTACGAATGTCGA,6.89,6.1,2.61,4.74,2.33,6.22,8.3,7.38,4.93,7.23
GCTGCTAGGTCAACTGATGGTCAGCGAAAGCTCG,4.13,3.2,0.141,2.07,-0.112,3.84,2.73,3.35,0.723,2.31
ACTACTAGTTGAGACGAGGGCAACCGATAGGTTG,0.166,-0.245,-0.365,-0.0617,-0.193,0.173,0.721,0.0309,-0.149,-0.0878
AGTCAAACTTCATCTAGGTAACGTAAGATATGCT,-0.0376,-0.223,-0.295,0.127,0.1,-0.0609,0.882,0.333,0.414,0.33
CTGACTGGGGCATAAGGTTACCATAAGCCAGCCC,0.671,2.05,0.0158,1.61,-0.345,2.69,3.2,3.99,2.16,3.9
